Data as given in PubChem BioAssay (NCI).
Several values for one entry are separate records, joined by “and”; a condition that tells them apart may be missing. Identical values can stand only once. Compounds without any hit were thinned out: in the full panel of roughly 79,000, 15% have a hit. Activity calls are given as the source filed them. Cut-off read from the data, not from the text of the source: active = growth inhibition above about 70%; inactive = the rest.

How the values were obtained:
[1] = NCI Yeast Anticancer Drug Screen. Data for the rad50 strain (AID 155);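 note: 0% = growth of vehicle-only cultures of the same strain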; settings: S. cerevisiae rad50 strain growth inhibition, stronger effect = higher value; at 50.0 µM unless noted
In short: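 A DNA repair-deficient yeast mutant serves as the test organism; compound-induced growth inhibition is calculated against vehicle-treated cells.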

[2] = NCI Yeast Anticancer Drug Screen. Data for the mec2-1 strain (AID 157); settings: S. cerevisiae mec2-1 strain, stronger effect = higher value; at 50.0 µM unless noted
In short: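 Yeast mec2-1 mutant treated with compound. Readout: growth inhibition vs vehicle controls.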

[3] = NCI Yeast Anticancer Drug Screen. Data for the sgs1 mgt1 strain (AID 161);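 note: 0% = growth of cultures given vehicle only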; settings: S. cerevisiae sgs1 mgt1 strain, stronger effect = higher value; at 50.0 µM unless noted
In short: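 Read-out: growth inhibition vs vehicle controls. Cells: mutant yeast strain deficient in DNA damage repair.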

[4] = NCI Yeast Anticancer Drug Screen. Data for the cln2 rad14 strain (AID 165);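 note: 0% = growth equal to vehicle treated cultures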; settings: S. cerevisiae cln2 rad14 strain, stronger effect = higher value; at 50.0 µM unless noted
In short: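 cln2 rad14 yeast strain; compound exposure; growth inhibition read vs vehicle controls.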

[5] = NCI Yeast Anticancer Drug Screen. Data for the bub3 strain (AID 167); settings: S. cerevisiae bub3 mutant strain, stronger effect = higher value; at 50.0 µM unless noted
In short: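 Inhibition values come from growth of compound-treated mutant yeast normalised to vehicle-treated controls.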

[6] = NCI Yeast Anticancer Drug Screen. Data for the mlh1 rad18 strain (AID 175); settings: S. cerevisiae mlh1 rad18 strain growth inhibition, stronger effect = higher value; at 50.0 µM unless noted
In short: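 Yeast w/ defined DNA-repair lesions; compound exposure; growth vs vehicle controls → % inhibition.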

Measured: growth inhibition

Cn1c(Nc2ccccc2)c(C=Nc2ccccc2)c(=O)n(C)c1=O
inactive: [1] -2.15% | [2] 3.45% | [3] -7.85% | [4] 7.55% | [5] -22.6% | [6] -0.9%

OCC#CC#CCO
inactive: [1] -3.7% | [2] -7.45% | [3] 8.75% | [4] -1.05% | [5] -15.8% | [6] -1.45%

c1ccc2c(c1)nnn2C1CCCCO1 (configuration not stated)
inactive: [1] -4.8% | [2] -13.2% | [3] -19.5% | [4] -5.1% | [5] -22.4% | [6] -72.8%

CC(=O)OCC1OC(n2c(-c3ccccc3)c(N=Nc3ccc(C)cc3)c(C)c(C#N)c2=S)C(OC(C)=O)C(OC(C)=O)C1OC(C)=O (configuration not stated)
inactive: [1] -22.6% | [2] -25.1% | [3] -22.9% | [4] 4.05% | [5] -4.9% | [6] 1.1%

Cc1ccc(/C=C2\CCCC\C2=N\O)cc1
inactive: [1] 5.15% | [2] -7% | [3] 2.3% | [4] -10.2% | [5] -22.6% | [6] 2.15%

O=C(Nc1ccc2ccccc2c1)c1ccccc1Cl
inactive: [1] 1.65% | [2] -4.4% | [3] 21.9% | [4] -7.15% | [5] 17.1% | [6] 32.3%

CN(C)P1(=O)N(c2ccccc2)P(=O)(N(C)C)N1c1ccccc1 (configuration not stated)
inactive: [1] -11.5% | [2] -32.1% | [3] -17.1% | [4] -1.55% | [5] -19.4% | [6] -34.7%

COC(=O)C(=O)C(C(=O)C(=O)Nc1cccc(C(C)=O)c1)c1nc2ccccc2[nH]c1=O (configuration not stated)
inactive: [1] 2.7% | [2] -9.45% | [3] 2.15% | [4] 14.2% | [5] -18.9% | [6] 3.5%

CN(C)c1ccc(O[Si](Oc2ccc(N(C)C)cc2)(Oc2ccc(N(C)C)cc2)Oc2ccc(N(C)C)cc2)cc1
inactive: [1] 27.6% | [2] 37.2% | [3] 25.8% | [4] 29.4% | [5] 14.3% | [6] 43.8%

Cc1nc(Nc2cccc(Cl)c2)c2cnn(-c3ccc(Cl)cc3)c2n1
inactive: [1] -2.5% | [2] -0.25% | [3] 1.1% | [4] -41.4% | [5] -0.45% | [6] -4.35%

NCCCCCCCCCCN
inactive: [1] -22.9% | [2] -5.1% | [3] -5.9% | [4] -29.4% | [5] -35.7% | [6] -11.9%

COc1ccc(O)c2c1C(=O)CCCC2=O
inactive: [1] 3.65% | [2] -0.75% | [3] 6.35% | [4] -4.6% | [5] 4.05% | [6] 0.7%

O=C1NC(N/N=C\C(O)C(O)C(O)CO)=N/C1=C/c1ccc(Cl)cc1 (configuration not stated)
inactive: [1] 43.2% and 45.5% | [2] 37% and 43% | [3] 44.8% and 35.1% | [4] 36.8% and 26.8% | [5] 38.1% and 43% | [6] 14.8% and 38.6%

CS(=O)(=O)OCCN(CCOS(C)(=O)=O)c1cc(C(N)=O)c([N+](=O)[O-])cc1[N+](=O)[O-]
inactive: [1] -5.05% | [2] 9.55% | [3] -11.7% | [4] -12.9% | [5] -0.35% | [6] 16.9%

CCSc1[nH]c(Nc2nc(-c3ccccc3)n(-c3ccccc3)n2)c(C(N)=O)c1C(N)=O
inactive: [1] -16.9% | [2] 1.35% | [3] 7.8% | [4] -5.85% | [5] -9.75% | [6] 7%

COc1cccc2cc3c(cc12)C(=O)C(C)=C(C)C3=O
inactive: [1] -1.65% | [2] -3.6% | [3] -3.45% | [4] -9.25% | [5] 6.8% | [6] 2.55%

CSc1nc2c(nc(N)n2C2OCC(O)C(O)C2O)c(=O)n1C (configuration not stated)
inactive: [1] 12.1% | [2] 14.1% | [3] 22.6% | [4] 32.6% | [5] 17.9% | [6] 32.2%

COc1ccc(OCc2ccc(OC)c(OC)c2)cc1
inactive: [1] 7.2% | [2] -3.7% | [3] -11.2% | [4] -10.7% | [5] -8.15% | [6] -7.35%

N#CC(c1ccccc1)c1ccc(C(c2ccccc2)(c2ccccc2)C(C#N)c2ccccc2)cc1 (configuration not stated)
inactive: [1] 17.4% | [2] 8.55% | [3] 13.9% | [4] 19.3% | [5] -4.8% | [6] 5.1%

CC(C)c1ccc(/C(C(=O)O)=C(\O)C(=O)O)cc1
inactive: [1] -14.4% | [2] -7.25% | [3] -15.4% | [4] 29.9% | [5] -31.6% | [6] -7.45%

O=[N+]([O-])c1cccc(SSc2cccc([N+](=O)[O-])c2)c1
inactive: [1] 0.45% and -34.8% | [2] -16.1% and -57% | [3] -1.8% and -61.9% | [4] -2.95% and -12.7% | [5] -3.1% and -35.6% | [6] -1.3% and -65.8%

CC1=CC(C)C(C(=O)OCC(C)C)C(C(=O)OCC(C)C)C1 (configuration not stated)
inactive: [1] -13.2% | [2] -6% | [3] -5.1% | [4] 1.45% | [5] 23% | [6] -22.4%

NNC(=O)c1nnn(CCc2ccccc2)c1C(=O)NN
inactive: [1] -1.45% | [2] 3.25% | [3] -1.15% | [4] 5.55% | [5] -9.55% | [6] -3.9%

O=CC(O)C(O)C(O)C(O)C(O)C(O)CO (configuration not stated)
inactive: [1] 16% | [2] 10.7% | [3] 28.1% | [4] -1.55% | [5] 5.9% | [6] 19.6%

CC1CCCCN1Cc1ccccc1COC(=O)c1ccc([N+](=O)[O-])cc1Cl (configuration not stated)
inactive: [1] 41.1% | [2] 30.4% | [3] 49.9% | [4] 8.85% | [5] 21.4% | [6] -3.6%

CCC(c1cccc(C(=O)O)c1)C(C(C)=O)c1ccc(O)cc1 (configuration not stated)
inactive: [1] 0.8% | [2] -20.5% | [3] -6.1% | [4] -22.5% | [5] 4% | [6] -5.05%

CNc1ccccc1C(=O)NCCCN
inactive: [1] -10.3% | [2] -25.6% | [3] 5% | [4] 2.75% | [5] 18.8% | [6] 0.45%

OCCN/N=C/c1ccncc1
inactive: [1] -4.35% | [2] -52.2% | [3] -20.2% | [4] 15.2% | [5] -14.3% | [6] 23.8%

CC(C)N(Cc1ccccc1)S(=O)(=O)c1n[nH]c(C(C)(C)C)n1
inactive: [1] 3.2% | [2] -27.1% | [3] -3.65% | [4] -5.8% | [5] -6.75% | [6] -0.75%

CCN(CC)C(=O)c1c(N2CCOCC2)cc(N(CC)CC)oc1=O
inactive: [1] -10.2% | [2] -8.25% | [3] -46.6% | [4] -8.85% | [5] -37.9% | [6] -40.6%

CN(C)CC[N+]1=Nc2cccc3cccc(c23)N1
inactive: [1] -6.85% | [2] -8.6% | [3] -2.4% | [4] 1.55% | [5] -6.2% | [6] 3.9%

O=c1[nH]cc(Br)c(=O)[nH]1
inactive: [1] 28.8% | [2] 19.7% | [3] 13.7% | [4] 9.3% | [5] 21.9% | [6] 37%

Fc1ccccc1C1SCc2nc3cc4ccccc4cc3n21 (configuration not stated)
inactive: [1] -33.6% | [2] -17.8% | [3] 0.95% | [4] -1.45% | [5] -0.95% | [6] 40%

C=CCNC(=S)NNc1nc(C)cc(=O)[nH]1
inactive: [1] 30.1% | [2] -27.9% | [3] 11.7% | [4] 5.55% | [5] 5.95% | [6] 4.3%

COCCOC(=O)COc1ccccc1
inactive: [1] 22.1% | [2] 23% | [3] 16.2% | [4] 3.5% | [5] -8% | [6] -1.15%

CC(=O)Cc1ncn(-c2cc(C)on2)n1
inactive: [1] -9.4% | [2] -20.4% | [3] -18.1% | [4] 11.6% | [5] -1.45% | [6] -13.7%

CCOC(=S)Nc1ccccc1[N+](=O)[O-]
inactive: [1] 8.05% | [2] -10.6% | [3] 0.05% | [4] -57.6% | [5] -23.6% | [6] -9.15%
